Assay outcomes deposited in PubChem BioAssay by National Center for Advancing Translational Sciences (NCATS).
Shown are actives, neighbours in structure and some others; about 15% of the full set was active somewhere.
Pf growth 48h: P. falciparum growth inhibition at 48 hours (one generation); P. falciparum luciferase growth in erythrocytes, 48 h; Potency, µM (series often up to 28.7 µM), inactives show top-dose activity change, negative = inhibition, usual class: inhibitors; hit rate 5.9% among 310,000; further: potency means the concentration at half of the fitted maximal effect; on the % scale 0 is the no-effect control and ±100 the full control effect
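Cell-based growth assay: transgenic P. falciparum expressing firefly luciferase, cultured in red cells within RPMI 1640 containing 0.5% w/v Albumax, 24 mM bicarbonate and gentamycin. A drop in luciferase activity indicates inhibition.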
HCV inh: blocks hepatitis C virus; Huh7.5.1 HCVcc-Cre infection, luciferase reporter, 44 h; Potency, µM (doses to about 41.8 µM), without a hit: top-dose activity change, negative = inhibition, usual class: inhibitors; hit rate 3.4% among 340,000; further: potency means the concentration at half of the fitted maximal effect; on the % scale 0 is the no-effect control and ±100 the full control effect
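Antiviral activity was scored by luciferase reporter output from cells infected with HCVcc-Cre (~0.5 moi) in presence of compound, 44 h infection period, cells seeded 1,000/well 4 h prior.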
Sm TGR inh: inhibitors of Schistosoma mansoni thioredoxin glutathione reductase; Q962Y6; purified TGR, DTNB reduction, TNB absorbance 405 nm; hit rate 3% among 360,000; Potency, µM (series often up to 114 µM), for the others: at the top dose activity change, negative = inhibition, most hits filed as inhibitors; further: potency means the concentration at half of the fitted maximal effect; on the % scale 0 is the no-effect control and ±100 the full control effect; nearly all actives have a fitted effect of over 60% in size
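TGR 20 nM + NADPH 100 uM (dispensed conc.), cpd preinc 15 min RT; start with NADPH (500 uM addition) then DTNB (15 mM addition). Kinetic TNB absorbance, 405 nm filter. Four-parameter Hill fit across titration.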
HCMV antiviral: inhibitors of human cytomegalovirus | HFF cells, HCMV-luciferase reporter, 72 h; hits give low values | activity change, negative = inhibition, % at 57.5 µM | hit rate 4.5% among 410,000; in the data active means activity change below about -60%; inconclusive means no clear call, values can overlap the other calls; inactive means above about -39%; further: on the % scale 0 is the no-effect control and ±100 the full control effect
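Screen run at 2 compound doses on HFFs infected with reporter HCMV, MOI 1 PFU/cell. Luciferase activity from cell lysates at 72 h post infection gave inhibition relative to buffer-only and Salinomycin wells.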
Pf growth 96h: P. falciparum growth inhibition at 96 hours; P. falciparum luciferase reporter growth, 96 h; Potency, µM (highest dose often 28.7 µM), without a hit: top-dose activity change, negative = inhibition, usual class: inhibitors; hit rate 6.9% among 320,000; further: potency means the concentration at half of the fitted maximal effect; on the % scale 0 is the no-effect control and ±100 the full control effect
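Parasite growth measured via integrated firefly luciferase reporter in P. falciparum. Infected erythrocytes at 2% hematocrit, 0.05% parasitemia final were treated 96 hours at 37 C under 5% CO2, and luminescence was read.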
SARS PLpro yeast: SARS-CoV PLP inhibition in yeast | AID 485353 | Potency, µM (top dose mostly 32.9 µM), for the others: top-dose activity, positive = growth rescue, hits mostly activators | S. cerevisiae expressing SARS-CoV PLpro, growth rescue | hit rate 0.19% among 330,000; calls by dose curve; further: potency means the concentration at half of the fitted maximal effect; 0% is about no effect; nearly all actives have a fitted effect of over 55% in size
Numbers without * were called inactive; ? = inconclusive; · = no result given; [ ] = another dose, or the depositor's remark. Unless noted, the call rests on the fitted dose curve; in most records, active means well fitted curve in the direction sought with a large enough effect; inconclusive means small, poorly fitted or top-dose-only effect, or another doubt; inactive means no such curve, though single readings can be large; an effect the other way counts as inactive or inconclusive.

SMILES | Pf growth 48h | HCV inh | Sm TGR inh | HCMV antiviral | Pf growth 96h | SARS PLpro yeast
O=C1OC(c2ccccc2)(c2ccc3cc(O)ccc3c2)c2ccccc21 (centres undefined) | · | ? | · | -33 | · | ·
CCc1ccc2[nH]cc(S(=O)(=O)c3ccc(C)c(C)c3)c(=O)c2c1 | 0% | -25% | 4% | 29 | 203% | 1%
C=CCNC(=S)Nc1sc2c(c1C(=O)OCC)CC(C)(CC)OC2 (centres undefined) | 15% | 10% | -26% | -31 | -9% | 6%
Cc1cc(C)cc(-n2cnc3cc(C(=O)NCCc4ccccc4)ccc32)c1 | · | · | 1% | -99* | · | ·
Cc1nnc(N/N=C/c2c(O)n(-c3cccc(C(F)(F)F)c3)c(=O)c3ccccc23)[nH]c1=O | 6.6µM* | · | -22% | 12 | ? | -1%
Nc1nonc1-c1nc2ccccc2n1CC(=O)N/N=C/c1ccc(-c2cccc(C(=O)O)c2)o1 | 4% | -4% | 50µM* | -27 | 0% | 0%
CC(=O)Nc1ccc(S(=O)(=O)N2CCN(S(=O)(=O)c3ccccc3)CC2)cc1 | ? | 20% | -12% | 68 | ? | -15%
Cc1ccccc1C(=O)OCC(=O)NCc1ccco1 | · | -3% | · | 7 | · | -1%
Cc1cccc(-c2nnc(-c3cccc(NC(=O)Cc4cccs4)c3)o2)c1 | ? | ? | 5% | 2 | 10µM* | -4%
O=C(NCCCn1ccnc1)c1ccccc1Cl | -5% | 16% | 0% | 6 | 35% | 12%
COc1ccccc1NC(=O)COc1ccccc1C(=O)Nc1ccccc1 | ? | ? | 15% | -93* | 0% | -3%
CC(=O)Nc1cccc(NC(=O)Nc2cccc(Cl)c2C)c1 | -3% | -25% | · | -71* | ? | 0%
CC1(Cc2ccccc2OC(F)(F)F)C(=O)Nc2ccc(-c3ccsc3)cc21 (centres undefined) | · | · | · | -75* | · | ·
C#CCn1c(=NC(=O)c2ccco2)sc2cccc(Cl)c21 | 19% | -3% | 1% | 0 | 15% | 0%
COc1cc(CCC(=O)N2CCN(S(=O)(=O)c3ccc(C)cc3)CC2)cc(OC)c1OC | 5.2µM* | -2% | -6% | 35 | ? | -6%
CN(C)C(=O)CSc1ccc(S(=O)(=O)N2CCCC2)cn1 | ? | ? | 3% | 4 | -1% | -1%
O=C(NCc1ccccc1)C1=C[C@@H](c2coc3ccccc3c2=O)C[C@@H](OCCCCO)O1 | ? | 10% | 2% | -3 | ? | -2%
CN(CCc1ccccc1)C(=O)c1ccc(NC(=O)Cc2ccc(NC(=O)C3CCCN(S(=O)(=O)c4cccc([N+](=O)[O-])c4)C3)cc2)cc1 (centres undefined) | · | ? | · | -11 | · | ·
Cc1cccn2c(=O)c(/C=C(\C#N)C(N)=O)c(Oc3ccccc3)nc12 | ? | -2% | 32µM* | 10 | -25% | 2%
O=C(CCN1C(=O)c2ccccc2C1=O)C1=NN[C@@H]2C(=O)N(c3ccc4c(c3)OCO4)C(=O)[C@H]12 | 36% | 18% | 25µM* | 31 | 5% | -2%
CC[C@H]1OC(=O)C[C@@H](O)[C@H](C)[C@@H](O[C@@H]2O[C@H](C)C[C@H](N(C)C)[C@H]2O)[C@@H](CC=O)C[C@@H](C)C(=O)C=C[C@]2(C)O[C@H]2[C@@H]1C | 4.7µM* | · | ? | · | 0.33µM* | -4%
COc1ccc(C2/C=C\CN(C(=O)C3CC3)[C@H](Cc3ccccc3)C(=O)N2Cc2ccc(F)cc2)cc1 (some centres undefined) | 10µM* | -10%[8.37 µM] | -27% | · | ? | -11%
Cc1onc(-c2ccccc2Cl)c1C(=O)NCc1nnnn1-c1ccc(F)c(F)c1 | · | · | · | -32 | · | ·
Cc1ccccc1NC(=O)c1ccc(F)c(S(=O)(=O)N2CCc3ccccc3C2)c1 | · | · | 4% | 10 | · | ·
CN(CCc1ccccc1)C(=O)c1cccc(NC(=O)Cc2cccc(NC(=O)C3CCCN(S(=O)(=O)c4cccc([N+](=O)[O-])c4)C3)c2)c1 (centres undefined) | · | 10µM* | · | -18 | · | ·
COc1ccc(S(=O)(=O)Cc2ccc(C(=O)N3CCN(c4ccccn4)CC3)o2)cc1 | · | ? | 0% | · | 1% | 4%
CCOC(=O)[C@H]1[C@H]2COc3ccc(Br)cc3[C@@H]2N2C(=O)c3ccc(Cl)cc3NC(=O)[C@@]12C | 9.3µM* | 2% | -4% | -17 | ? | -2%
